MITF inh = blocks human microphthalmia-associated transcription factor | AlphaScreen MITF homodimerization, bead proximity signal | hit rate 0.91% among 650,000 | AID 1259374 | inhibition, % at 2.6 µM; in the data active = inhibition above about 50%;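 note: 0% = vehicle wells with protein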
FBW7 act = activators of human E3 ligase FBW7. AlphaScreen FBW7–phospho-cyclin E peptide binding, activator screen. hit rate 0.13% among 650,000. AID 1259310. normalized activity (activation), % at 26.1 µM; in the data active = normalized activity above about 1.9%;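 note: purified mutant Fbw7 with reduced substrate affinity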
TEAD-YAP block = TEAD-YAP interaction inhibition; HEK-TIYL cells, TEAD-Gal4/YAP UAS-luciferase luminescence; inhibition, % at 9.12 µM; hit rate 1.4% among 640,000; AID 1259422; in the data active = inhibition above about 32%;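 note: 0% = median of test compound wells and 100% = reference inhibitor wells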
GPR151 ag = activators of human GPR151; Q8TDV0; PathHunter beta-arrestin GPR151 cells, luminescence; activation, % at 11.2 µM; hit rate 1% among 650,000; in the data active = activation above about 4.9%;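 note: 0% = median of compound wells and 100% = cells with positive control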
MITF inh conf = human MITF inhibition, confirmation; inhibition, % at 2.6 µM; hit rate 16% among 4,700; AlphaScreen MITF homodimerization, biotin/His-MITF beads; shares compounds with MITF inh; AID 1259372;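 active = inhibition above a cutoff derived from the DMSO control wells, cut at about 28% in these data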;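 note: 0% = MITF dimer wells with DMSO only; inhibitors lower the bead chemiluminescence by keeping MITF from dimerizing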
AlphaScreen DR = counter-screen: compounds optically interfering with AlphaScreen; shares compounds with MITF inh; AlphaScreen optical interference counterscreen, cell-free; IC50, µM; hit rate 6% among 480; AID 1259373; call rule not given here
AlphaScreen intf2 = optically interferes with AlphaScreen signal; shares compounds with MITF inh; LysRS AlphaScreen counterscreen, signal interference, triplicate; inhibition, % at 2.6 µM; hit rate 7.6% among 4,700; AID 1259376;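 active = inhibition above a cutoff derived from the DMSO control wells, cut at about 30% in these data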
Numbers without * were called inactive; x = not tested or not shown. A selection: hits, their analogues and other compounds. The true share with any hit is near 3.5%.

SMILES	MITF inh	FBW7 act	TEAD-YAP block	GPR151 ag	MITF inh conf	AlphaScreen intf2	others
COc1ccc(OC)c(NC(=O)CC23CC4CC(CC(Br)(C4)C2)C3)c1	1	0	0	2	x	x
CCOC(=O)N1CCN(Cc2cn3ccccc3n2)CC1	61*	0	3	1	-3	-2
CCCCCNC(CC(=O)Nc1cc(C)ccc1C)C(=O)O (configuration not stated)	1	0	7	-1	x	x
c1ccc(COc2ccc(OCCCCn3ccnc3)cc2)cc1	60*	0	-4	-1	36*	25	AlphaScreen DR=>6.5
CCOC(=O)N1CCN(C(=O)CSc2nc3c(c(=O)n2-c2ccc(Br)cc2)SCC3)CC1	18	0	8	0	x	x
C=CCNCCOCCOc1cc(C)cc(C(C)C)c1	64*	0	0	2	11	19
COc1ccc(CN2CCN(Cc3cccc(C)c3)CC2)c(OC)c1	69*	0	-4	-1	-1	3
CN(C)CCOc1ccccc1-c1ccccc1	61*	0	3	1	-1	14
C/C=C/c1ccc(OCCOCCN(C)C)c(OC)c1	70*	0	1	-1	-2	10
COc1ccc(-c2noc(Nc3ccc(C)c(F)c3)n2)cc1	18	0	-44	3	x	x
CC1(C)CC(=O)C2=C(C1)N=C1c3ccccc3C(=O)C1C2c1ccc(Cl)cc1Cl (configuration not stated)	6	0	10	1	x	x
COc1cc(OC)c(OC)cc1CN1CCN(Cc2ccco2)CC1	81*	0	7	0	15	21
COc1cccc(CN2CCN(C3CCC(C)CC3)CC2)c1OC (configuration not stated)	70*	0	-12	-1	17	-3
CCc1ccc(CN2CCN(S(=O)(=O)c3ccccc3[N+](=O)[O-])CC2)cc1	28	0	-4	0	x	x
COc1cccc(CN2CCN(Cc3cccc(OC)c3OC)CC2)c1OC	74*	0	-2	0	6	10
CC(=O)Nc1ccnn1C1CCN(Cc2cccc(OC3CCCC3)c2)CC1	56*	0	4	-2	3	15
CC(=O)c1ccccc1OCCCCN1CCN(C)CC1	82*	0	2	2	-5	-7
CCOC(=O)c1ccc(-c2ccc(/C=C3/C(=O)NC(=O)N(Cc4ccco4)C3=O)o2)cc1	34	0	-61	-1	x	x
O=C(CNCCc1ccc2c(c1)OCCO2)N1CCc2ccccc21	51*	0	7	0	-3	7
Cc1[nH]c2ccccc2c1C(c1ccncc1)N1CCC(C)CC1 (configuration not stated)	-1	0	-2	0	x	x
O=[N+]([O-])c1ccccc1CN1CCN(CC2CC3C=CC2C3)CC1 (configuration not stated)	67*	0	6	0	-2	-1
CCCCCCCC(=O)Oc1ccc(C(=O)Nc2nnc(C)s2)cc1	1	0	6	1	x	x
O=C(CN1CCN(c2ccccc2)CC1)Nc1c2c(nc3c1CCC3)CCCC2	2	0	-6	0	x	x
Cc1ncc(CO)c(/C=N/NC(=S)Nc2ccc(Cl)cc2)c1O	64*	0	9	0	-15	21
Cc1ccccc1/C=C1\N=C(c2cc(C3=N/C(=C/c4ccccc4C)C(=O)O3)cc(C3=N/C(=C/c4ccccc4C)C(=O)O3)c2)OC1=O	59*	0	-2	0	46*	12
SMILES	MITF inh	FBW7 act	TEAD-YAP block	GPR151 ag	MITF inh conf	AlphaScreen intf2	others
O=C(NN1C(=O)c2ccc(Oc3ccc([N+](=O)[O-])cc3)cc2C1=O)c1ccco1	58*	0	-73	-1	1	4
CCNc1cc(NCCNS(=O)(=O)N(C)C)nc(C)n1	0	0	-9	2	x	x
FC(F)(F)c1ccccc1CN1CCOCC1	77*	0	8	0	3	-1
Cc1cc(N(C)C)nc(N2CCC(C(=O)NCc3cccs3)CC2)n1	-2	0	3	-1	x	x
Cn1c(Nc2ccc(-n3cc(CC(=O)NCc4nc5ccccc5[nH]4)c4ccccc43)nn2)nc2ccccc21	10	0	-16	1	x	x
O=C(N1CCCCCC1)N1c2ccccc2Sc2ccccc21	3	0	-3	0	x	x
N#C/C(=C\c1ccc(OC(=O)c2ccccn2)cc1)C(N)=O	53*	0	10	-1	31*	56*
